An excerpt weighted towards active compounds, which were near 0.85% of everything screened.
APEX1 inh – blocks human APE1 abasic DNA cleavage | 0.35% of 350,000 active | Potency, µM (titrated, usually from 65.8 µM), for the others: top-dose activity change, negative = inhibition, actives largely listed as inhibitors | recombinant APE1, TAMRA/BHQ-2 abasic DNA cleavage fluorescence | AID 2517 | P27695;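 also: plate controls were vehicle for no effect and reference inhibitor for full effect; nearly all actives have a fitted effect of over 55% in size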
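Measures dequenching upon AP-site incision of a 5'-TAMRA/3'-BHQ-2 THF-containing duplex, 50 nM; human APE1 0.75 nM after 15 min room-temperature exposure to compound; kinetic three-point read at one-minute spacing.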
GLS inh – inhibitors of human glutaminase (GLS); O94925; GLS enzymatic activity, qHTS titration; Potency, µM (top dose mostly 45.5 µM), without a hit: at the highest dose activity change, negative = inhibition, actives largely listed as inhibitors; 0.21% of 410,000 active; AID 624170
Target sequence (O94925 whole entry, looked up): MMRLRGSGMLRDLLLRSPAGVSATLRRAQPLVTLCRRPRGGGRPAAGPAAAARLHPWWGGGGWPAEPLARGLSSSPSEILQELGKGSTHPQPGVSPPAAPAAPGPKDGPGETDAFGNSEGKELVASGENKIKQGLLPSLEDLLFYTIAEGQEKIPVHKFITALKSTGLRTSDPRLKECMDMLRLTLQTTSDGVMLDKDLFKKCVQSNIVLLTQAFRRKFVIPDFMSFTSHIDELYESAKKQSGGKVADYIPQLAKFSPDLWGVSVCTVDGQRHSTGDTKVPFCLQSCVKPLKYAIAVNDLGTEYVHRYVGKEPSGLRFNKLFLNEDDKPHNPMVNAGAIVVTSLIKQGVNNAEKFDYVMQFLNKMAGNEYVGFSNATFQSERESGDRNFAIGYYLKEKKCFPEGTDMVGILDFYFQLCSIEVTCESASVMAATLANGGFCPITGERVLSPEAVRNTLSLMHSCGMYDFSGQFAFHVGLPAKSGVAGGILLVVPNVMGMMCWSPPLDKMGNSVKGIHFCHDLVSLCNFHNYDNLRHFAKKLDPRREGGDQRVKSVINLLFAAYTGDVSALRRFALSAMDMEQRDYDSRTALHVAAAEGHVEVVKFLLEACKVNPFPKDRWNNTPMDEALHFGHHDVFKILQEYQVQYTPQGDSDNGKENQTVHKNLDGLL
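Read-out is an Amplex red fluorescence increase coupled through glutamate oxidase and HRP, measured before and after 30 min room-temperature incubation. hKGA is in 45 mM KH2PO4 (pH 8.2) with 0.02% Tween-20; glutamine added as 1mM solution.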
BLM helicase inh – Bloom syndrome helicase (human) inhibition; recombinant BLM DNA unwinding, fluorescence dequenching; Potency, µM (doses to about 56.1 µM), inactives show at the top dose activity change, negative = inhibition, most hits filed as inhibitors; 0.2% of 350,000 active;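 also: plate controls were vehicle for no effect and no enzyme for full effect; nearly all actives have a fitted effect of over 35% in size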
Tb PGK inh – blocks T. brucei phosphoglycerate kinase | P07378 | PGK/GAPDH coupled, Kinase-Glo luminescence, 60 min | Potency, µM (titrated, usually from 57.5 µM), inactives show at the highest dose activity change, negative = inhibition, actives largely listed as inhibitors | 0.043% of 380,000 active | AID 602233; also: nearly all actives have a fitted effect of over 60% in size
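Recombinant glycosomal PGK reaction used 1,3-bisphosphoglycerate generated in-well by GAPDH (100nM final) in 100mM TEA pH 7.6, 5mM MgCl2, 0.01% Tween-20. After 60 minutes at room temperature, ATP was read by Kinase-Glo Plus luminescence end-point.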
TDP1 inh – TDP1 (human) enzyme inhibition; 0.28% of 350,000 active; recombinant TDP1, AlphaScreen DNA substrate cleavage; Potency, µM (doses to about 130 µM), inactives show top-dose activity change, negative = inhibition, usual class: inhibitors; also: nearly all actives have a fitted effect of over 40% in size
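Recombinant E. coli-expressed Tdp1 (1 nM) preincubated with compound 15 min at RT, then 5'-biotin/3'-phosphotyrosine-FITC DNA substrate (15 nM) added for 5 min. AlphaScreen beads (10 ug/ml) added, 10 min RT; tyrosine-FITC cleavage read as signal loss.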
RECQ1 inh-1 – RECQ1 (human) helicase inhibition; P46063; RECQ1 DNA unwinding, red fluorescence kinetic read; Potency, µM (series often up to 57.3 µM), for inactives: top-dose activity, negative = inhibition, most hits filed as inhibitors; 0.54% of 240,000 active;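 also: plate controls were vehicle for no effect and no enzyme for full effect; nearly all actives have a fitted effect of over 30% in size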
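50 nM RECQ1T1 preincubated 15 min with compound in Tris pH 8.0 buffer with MgCl2, DTT, Tween-20 and 2.5 ug/ml poly(dI-dC); started with 200 nM TAMRA/BHQ-2 forked duplex and 2 mM ATP. Unwinding read as fluorescence (525/598 nm), two reads 2 h apart.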
RECQ1 inh conf – confirmation of human RECQ1 helicase inhibitors. shares compounds with RECQ1 inh-1. RECQ1 helicase DNA unwinding, fluorescence. Potency, µM (series often up to 229 µM), without a hit: at the top dose activity change, negative = inhibition, usual class: inhibitors. 28% of 610 active; also: nearly all actives have a fitted effect of over 45% in size
RECQ1 ADP FP – ADP displacement flagged in RECQ1 inhibitor counter-screen | 27% of 530 active | AID 2711 | shares compounds with RECQ1 inh-1 | Potency, µM (doses to about 228 µM), for inactives: at the top dose activity change, negative = inhibition, hits mostly inhibitors | ADP fluorescence polarization displacement counterscreen; also: nearly all actives have a fitted effect of over 45% in size
RECQ1 inh-2 – blocks human RECQ1 DNA unwinding | shares compounds with RECQ1 inh-1 | recombinant RECQ1 DNA unwinding, red fluorescence | Potency, µM (highest dose often 119 µM), for inactives: at the highest dose activity, negative = inhibition, hits mostly inhibitors | 15% of 1,100 active | AID 504841; also: nearly all actives have a fitted effect of over 50% in size
Numbers without * were called inactive; ! = a repeat was not active; [ ] = dose if it differs, or a comment. Calls follow the shape of the dose curve; as a rule, active = well fitted curve in the direction sought with a large enough effect; inconclusive = small, poorly fitted or top-dose-only effect, or another doubt; inactive = no such curve, though single readings can be large; an effect the other way counts as inactive or inconclusive. Unless noted, % is scaled to controls: 0 for no effect and ±100 for the full control effect; potency is read from the fitted curve at half-maximal effect.

What do the screens show for `CN(C)CC1CCn2c(c(C3=C(c4cn(C)c5ccccc45)C(=O)NC3=O)c3ccccc32)C1` (configuration not stated)?
APEX1 inh: -4.6%; BLM helicase inh: -5.2%; TDP1 inh: 12.8%; RECQ1 inh-1: inconclusive; RECQ1 inh-2: 79.4µM*

Results for OC[C@H]1O[C@H](OC/C=C/c2ccccc2)[C@H](O)[C@@H](O)[C@@H]1O ?
GLS inh: 0.3%

How did CCCCNc1nc(C#N)nc(Nc2ccccc2)n1 do in these assays?
APEX1 inh: -17.9%; BLM helicase inh: -7.1%; TDP1 inh: 6.2%; RECQ1 inh-1: 3.6%

What do the screens show for `O=C(O)c1cc(O)c2c(c1)C(=O)c1cccc(O)c1C2=O`?
APEX1 inh: 0.316µM*; GLS inh: 22.4µM*; BLM helicase inh: 35.5µM*!; Tb PGK inh: -26.9%; TDP1 inh: -2.7%; RECQ1 inh-1: 3.16µM*!; RECQ1 inh conf: 126µM*; RECQ1 ADP FP: 7.94µM*

What do the screens show for `CC(C)(CO)C(O)C(=O)NCCCC(=O)O` (configuration not stated)?
GLS inh: 10.4%

What do the screens show for `N#Cc1nc(NCC2CC2)nc(Nc2ccccc2)n1`?
APEX1 inh: -1.7%; BLM helicase inh: -7.1%; TDP1 inh: 13.8%; RECQ1 inh-1: -5.7%

How did Cc1ccc(-c2csc(NC(=O)/C=C/c3ccco3)c2C(=O)O)cc1 do in these assays?
APEX1 inh: inconclusive; GLS inh: 18.6%; BLM helicase inh: inconclusive; Tb PGK inh: -16.1%; RECQ1 inh-1: 22.4µM*; RECQ1 inh conf: inconclusive; RECQ1 ADP FP: -8.5%[91.9 µM]; RECQ1 inh-2: -29.7%

Results for CC1CCN(S(=O)(=O)c2ccc3c(c2)CCN3C(=O)CCC(=O)O)CC1 ?
APEX1 inh: -0.8%; GLS inh: -6.4%; BLM helicase inh: 0.6%; Tb PGK inh: inactive; TDP1 inh: 5.2%; RECQ1 inh-1: -0.8%; RECQ1 inh conf: 3.5%; RECQ1 ADP FP: -1.4%

What do the screens show for `COc1ccc(/C=C2\SC(=O)N(CC(=O)NNC(=O)c3ccccc3O)C2=O)cc1`?
APEX1 inh: 16.3%; GLS inh: -18.9%; BLM helicase inh: -2.8%; Tb PGK inh: -0.1%; TDP1 inh: 0.0%; RECQ1 inh-1: 2.82µM*; RECQ1 inh-2: inconclusive

What do the screens show for `Cc1cc(NC(=O)CSc2nnc(-c3ccc(S(=O)(=O)N4CCCC4)cc3)n2C)no1`?
APEX1 inh: 1.8%; GLS inh: 0.5%; BLM helicase inh: 0.6%; Tb PGK inh: -1.2%[11.5 µM]; TDP1 inh: 1.0%; RECQ1 inh-1: -7.0%; RECQ1 inh conf: -3.8%; RECQ1 ADP FP: 2.7%

Results for O=C(CSc1ncccn1)NC(=O)NCc1ccco1 ?
APEX1 inh: inconclusive; GLS inh: -1.3%; BLM helicase inh: -12.6%; Tb PGK inh: -7.4%; RECQ1 inh-1: -11.2%

Assay outcomes: PubChem BioAssay, National Center for Advancing Translational Sciences (NCATS)
